This is one part of the list. Activity calls are given as the source filed them.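 Rule for the calls: active = signal increase whose fitted curve reaches an absolute level of 40 at a concentration under 10 µM; inactive = activity opposite to the expected increase, or the rest.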
Experiment: enhancers of UUG start codon usage in yeast, dose response, S. cerevisiae, UUG firefly luciferase, cherry-pick, set 2 (AID 652061);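 note: 0% = median DMSO signal and 100% = twice the DMSO signal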
Details: max activity: measured here: max activity, test 2, at 38 µM, test 2, stronger effect = higher value unless noted

With `Cc1c(Nc2cc(N3CCCC(C)C3)c3nonc3c2[N+](=O)[O-])c(=O)n(-c2ccccc2)n1C` (configuration not stated) the max activity was 9.02% and the outcome was “inactive”.

For `CN1CCN(C(=O)/C(=C\c2cccs2)NC(=O)c2cccs2)CC1`, the max activity was 13.1% and the outcome was “inactive”.

In the case of `CCOC(=O)C(=Cc1ccccc1OC)C(=O)OCC`, the max activity is reported as 9.08% [measured here: max activity, test 2, at 0.15 µM, test 2, stronger effect = higher value] and the outcome is reported as “inactive”.

For `CC1CCC(NC(=O)C2c3ccccc3C(=O)N2Cc2ccc3c(c2)OCO3)CC1` (configuration not stated), the max activity was -4.01% and the outcome was “inactive”.

In the case of `O=C(COc1ccc(Cl)cc1)NCc1nnc(SCC(=O)NCC2CCCO2)o1` (configuration not stated), the max activity is reported as -8.21% [measured here: max activity, test 2, at 0.15 µM, test 2, stronger effect = higher value] and the outcome is reported as “inactive”.

For `CC1CCCN(S(=O)(=O)c2ccc(N(C(=O)c3cnccn3)C(C(=O)NC3CCCCC3)c3cccs3)cc2)C1` (configuration not stated), the max activity was -8.84% [measured here: max activity, test 2, at 0.05 µM, test 2, stronger effect = higher value] and the outcome was “inactive”.

With `CC(=O)Nc1ccccc1-c1cn(CC(=O)N2CCOCC2)nn1` the max activity was 8.61% [at 75 µM, test 1, stronger effect = higher value] (inactive).

In the case of `Cc1ccc(F)cc1NC(=O)Cc1nn(C)c(=O)c2ccccc12`, the max activity is reported as -14.8% [measured here: max activity, test 2, at 12 µM, test 2, stronger effect = higher value] and the outcome is reported as “inactive”.

In the case of `O=C(c1cccnc1)N1C[C@H]2[C@@H](c3ccccc31)[C@H](CO)N2C(=O)C1CC1`, the max activity is reported as 24.4% [at 0.035 µM, test 1, stronger effect = higher value] (inactive).

For `CC(C)C#Cc1ccc2c(c1)O[C@@H](CN(C)C(=O)CN(C)C)[C@@H](C)CN([C@H](C)CO)S2(=O)=O`, the max activity was -9.02% [at 0.3 µM, test 1, stronger effect = higher value] (inactive).

In the case of `C#CCSc1nnc(-c2sc3ccccc3c2Cl)o1`, the max activity is reported as 6.33% [measured here: max activity, test 2, at 0.46 µM, test 2, stronger effect = higher value] and the outcome is reported as “inactive”.

With `O=C(C1CCC1)N1C[C@H]2[C@@H](c3ccccc31)[C@@H](CO)N2C(=O)c1ccccc1F` the max activity was 6.68% [at 0.035 µM, test 1, stronger effect = higher value] (inactive).

For `C[C@@H]1CN([C@@H](C)CO)C(=O)c2cc(Br)cnc2O[C@@H]1CN(C)C(=O)C1CCCCC1`, the max activity was -6.87% [at 0.9 µM, test 1, stronger effect = higher value] (inactive).

With `Cc1onc(-c2ccc(Cl)cc2)c1-c1ccnn1S(=O)(=O)c1ccc(Cl)cc1` the max activity was 13.9% and the outcome was “inactive”.

In the case of `CCc1cccc(C)c1N(C(=O)Cn1c(CO)nc2ccccc21)C(C)COC` (configuration not stated), the max activity is reported as 6.66% [measured here: max activity, test 2, at 12 µM, test 2, stronger effect = higher value] and the outcome is reported as “inactive”.

In the case of `COc1ccc(NC(=O)N(C)C[C@H]2OCCCC[C@@H](C)Oc3ccc(NC(=O)NC4CCCCC4)cc3C(=O)N([C@@H](C)CO)C[C@H]2C)cc1`, the max activity is reported as 8.38% [at 26 µM, test 1, stronger effect = higher value] (inactive).

In the case of `CC(=O)N1CC(=O)N(CC(=O)Nc2ccc(Br)cc2)C1=S`, the max activity is reported as 9.59% [measured here: max activity, test 2, at 1.35 µM, test 2, stronger effect = higher value] and the outcome is reported as “inactive”.

In the case of `c1ccc(-n2cccc2)c(N2CCCCC2)c1`, the max activity is reported as 8.5% [measured here: max activity, test 2, at 0.05 µM, test 2, stronger effect = higher value] and the outcome is reported as “inactive”.

In the case of `O=C1N=C(N2CCc3ccccc3C2)S/C1=C\c1ccc(O)cc1`, the max activity is reported as 7.99% [measured here: max activity, test 2, at 12 µM, test 2, stronger effect = higher value] and the outcome is reported as “inactive”.

For `C[C@@H]1CN([C@@H](C)CO)S(=O)(=O)c2ccc(C#Cc3ccc(F)cc3)cc2O[C@H]1CN(C)C(=O)NC1CCCC1`, the max activity was 10% [at 2.85 µM, test 1, stronger effect = higher value] (inactive).

For `COCCCNC(=O)Cn1cc(C(=O)C2CC2)c2ccccc21`, the max activity was -7.83% [measured here: max activity, test 2, at 1.35 µM, test 2, stronger effect = higher value] and the outcome was “inactive”.

For `COc1ccc(CCN2C(=O)[C@@]3(Cc4ccccc42)c2ccccc2C(=O)N(Cc2ccccc2C(F)(F)F)[C@H]3c2ccc(CO)cc2)cc1`, the max activity was 5.62% [at 26 µM, test 1, stronger effect = higher value] (inactive).

With `O=C(N[C@H]1CC[C@@H](CCNS(=O)(=O)Cc2ccccc2)O[C@H]1CO)c1ccccc1F` the max activity was 8.33% [at 0.035 µM, test 1, stronger effect = higher value] (inactive).
